Measurements: PubChem BioAssay (NCATS)
Inconclusive results are not listed. Values without a mark were called inactive. Activity calls are given as the source filed them. Calls follow the shape of the dose curve; as a rule, active = well fitted cell-killing curve with a large enough effect; inconclusive = small, poorly fitted or top-dose-only effect, or effect the other way; inactive = no such curve, though single readings can be large or run the other way.

Test: Quantitative High-Throughput drug screen in 47 multiple myeloma cell lines against the NCATS MIPE library collection: Karpas620_DSMZ cell viability assay (AID 1918959); also: nearly all actives have a fitted effect of over 30% in size
Details: Karpas620 myeloma viability, CellTiter-Glo ATP luminescence, 48 h; series mostly up to 45.8 µM; viability (% of DMSO): at the top concentration
Source text: PI: Beverly A. Mock Ph.D.
Laboratory of Cancer Biology and Genetics,
Center for Cancer Research, National Cancer Institute,
National Institute of Health, Bethesda, Maryland
Drug resistance and disease progression are common in multiple myeloma (MM) patients, underscoring the need for new therapeutic combinations. […] We hypothesized that effective combinations would reduce MYC expression and enhance p16 activity. […] These preclinical data identify potentially useful drug combinations for evaluation in drug-resistant MM and reveal potential mechanisms of combined drug sensitivity.
Described herein is the primary MIPE qHTS used to cherrypick compounds. Validated compounds were then further tested for potential synergistic activiy.
[1] Peat TJ, Gaikwad SM, Dubois W, Gyabaah-Kessie N, Zhang S, Gorjifard S, Phyo Z, Andres M, Hughitt VK, Simpson RM, Miller MA, Girvin AT, Taylor A, Williams D, D'Antonio N, Zhang Y, Rajagopalan A, Flietner E, Wilson K, Zhang X, Shinn P, Klumpp-Thomas C, McKnight C, Itkin Z, Chen L, Kazandijian D, Zhang J, Michalowski AM, Simmons JK, Keats J, Thomas CJ, Mock BA. Drug combinations identified by high-throughput screening promote cell cycle transition and upregulate Smad pathways in myeloma. Cancer Lett. 2023 Aug 1;568:216284. doi: 10.1016/j.canlet.2023.216284. Epub 2023 Jun 24. PMID: 37356470; PMCID: PMC10408729.
SEQUENCE No. (e.g., 1, 2, 3, etc.); […] (e.g., Cells, Incubation, Reagent, etc.); VALUE and DESCRIPTION.
1; Cells; 5 uL; white, solid bottom 1536-well Greiner assay plate.
2; Compounds; 23 nL; Kalypsis pin tool (Wako USA) equipped with a 1536-well pin head to transfer to the assay plates.
3; Incubation; 48 hours; 37C incubation.
4; Reagent;5uL; CellTiter Glo (Promega).
5; Detector; 425V; Luminescence; Viewlux PerkinElmer.
NOTES (numbers refer to Sequence numbers above)
1. The cell-based screening methods employed in this study were like those previously published. Briefly, the corresponding myeloma cell lines were screened in 1,536-well plates with 500 cells, 5-uL per well for inhibition of cell viability (assessed by measuring ATP levels with CellTiterGlo).
2. NCATS MIPE 4.0 library of approved and investigational drugs were added using the Kalypsis pin tool. Wells treated with DMSO only for 100% viability and media only wells for 0% viability were used as controls.
3. The assay plates were covered and incubated for 48 hours in a 37C, 5% CO2 incubator with controlled humidity.
4. After 48 hours, CellTilter-GloTM luminescent substrate mix (Promega) reagent was added to the assay plate and plates we incubated for 5 min at room temperature.
5. Signal was measured as median relative luminescence units on a ViewLux (PerkinElmer) multiplate reader.
[1] Heske CM, Davis MI, Baumgart JT, Wilson K, Gormally MV, Chen L, Zhang X, Ceribelli M, Duveau DY, Guha R, Ferrer M, Arnaldez FI, Ji J, Tran HL, Zhang Y, Mendoza A, Helman LJ, Thomas CJ. Matrix Screen Identifies Synergistic Combination of PARP Inhibitors and Nicotinamide Phosphoribosyltransferase (NAMPT) Inhibitors in Ewing Sarcoma. Clin Cancer Res. 2017 Dec 1;23(23):7301-7311. doi: 10.1158/1078-0432.CCR-17-1121. Epub 2017 Sep 12. PMID: 28899971; PMCID: PMC6636827.
Potency is read from the fitted curve at half-maximal effect.

| SMILES | Potency | viability (% of DMSO) |
| --- | --- | --- |
| Cc1cccc(Nc2nc(N[C@@H]3CCCC[C@H]3N)ncc2C(N)=O)c1 | 26.4 µM (active) |  |
| Cc1ccccc1C(C(=O)NC1CCCCC1)N(C(=O)CNc1ccc(C#N)cc1)c1cccc(F)c1 (stereo not given) |  | 123% |
| CN[C@H]1[C@@H](O[C@@H]2[C@H](O[C@@H]3[C@@H](O)[C@@H](O)[C@@H](N=C(N)N)[C@@H](O)[C@@H]3N=C(N)N)O[C@H](C)[C@@]2(O)C=O)O[C@@H](CO)[C@@H](O)[C@H]1O |  | 120% [at 15.3 µM] |
| CC(NCCc1ccc(O)cc1)C(O)c1ccc(O)cc1 (stereo not given) |  | 118% |
| CCC(=O)N1CCN(c2ccc(-n3c(=O)ccc4cnc5ccc(-c6cnc7ccccc7c6)cc5c43)cc2C(F)(F)F)CC1 | 0.0187 µM (active) |  |
| C=C1c2cccc(O)c2C(O)=C2C(=O)[C@@]3(O)C(O)=C(C(N)=O)C(=O)[C@@H](N(C)C)[C@@H]3[C@@H](O)[C@H]12 |  | 112% |
| COc1c(C)c2c(c(O)c1CC=C(C)CCC(=O)OCCN1CCOCC1)C(=O)OC2 |  | 103% |
| CN1CCN(c2ncc(-c3cc(Cl)cc(Cl)c3Cl)c(N)n2)CC1 | 20.9 µM (active) |  |
| O=C(Nc1cccc(Cl)c1)Nc1ncc(CCNc2ncnc3ccsc23)s1 | 3.32 µM (active) |  |
| Cc1cc(NC(=O)Nc2ccc(N(C)C)cc2)c2cc(F)cc(F)c2n1 |  | 130% |
| CC(O)=C(C#N)C(=O)Nc1ccc(C(F)(F)F)cc1 |  | 116% |
| Oc1cc(O)cc(C=Cc2ccc(O)c(O)c2)c1 | 5.26 µM (active) |  |
| CN1CCC(COc2cnc(-c3cccc(Cn4nc(-c5cccc(C#N)c5)ccc4=O)c3)nc2)CC1 |  | 102% |
| CC(C)(C)c1nc(-c2cccc(NS(=O)(=O)c3c(F)cccc3F)c2F)c(-c2ccnc(N)n2)s1 | 20.9 µM (active) |  |
| O=c1[nH]nc(OCCCc2ccc(Cl)cc2)c(NCc2cccnc2)c1Br | 10.5 µM (active) |  |
| Nc1[nH]nc2nnc(-c3c(-c4ccccc4)nn4ccccc34)cc12 | 16.6 µM (active) |  |
| CN1[C@H]2CC[C@H]1CC(OC(=O)c1c[nH]c3ccccc13)C2 (stereo not given in full) |  | 89.8% |
| O=c1[nH]c(=O)n([C@H]2C[C@@H](O)[C@@H](CO)O2)cc1I |  | 101% |
| CC(C)=CCCC(C)=CCCC(C)=CCCC(C)=CCCC(C)=CCCC(C)=CCCC(C)=CCCC(C)=CCCC(C)=CCO |  | 117% |
| O=C(Nc1cccc(C(F)(F)F)c1)Nc1cc(S(=O)(=O)NC2CC2)ccc1-c1ccsc1 |  | 97.1% |

| SMILES | Potency | viability (% of DMSO) |
| --- | --- | --- |
| CNc1nc(Nc2ccc(C(=O)N3CCOCC3)cc2OC)ncc1Cl |  | 87.6% |
| O=C(NC[C@H](O)CO)c1ccncc1Nc1ccc(I)cc1F | 0.0296 µM (active) |  |
| Cc1ccccc1-n1c(Cn2nc(-c3cccc(O)c3)c3c(N)ncnc32)nc2cccc(C)c2c1=O | 0.833 µM (active) |  |
| O=C(O)Cc1cccc(OCCCN(Cc2cccc(C(F)(F)F)c2Cl)CC(c2ccccc2)c2ccccc2)c1 |  | 112% |
| CCNC(=O)CCCC=CC[C@@H]1[C@H](C=CC(O)CCc2ccccc2)[C@@H](O)C[C@@H]1O (stereo not given in full) |  | 110% |
| CCCCC[C@H](O)C=C[C@H]1[C@H](O)CC(=O)[C@H]1CC=CCCCC(=O)O |  | 132% |
| CC1C(=O)OC2C(O)C34C5CC(C(C)(C)C)C36C(OC(=O)C6O)OC4(C(=O)O5)C12O (stereo not given) |  | 126% |
| CN1N=C(N)c2cn([C@@H]3O[C@H](COP(=O)(O)O)[C@@H](O)[C@@H]3O)c3ncnc1c23 | 0.0833 µM (active) |  |
| CN[C@@H]1[C@@H](O)[C@@H](O[C@@H]2[C@@H](O)[C@H](O[C@H]3O[C@H](CN)[C@@H](O)[C@H](O)[C@@H]3O)[C@@H](N)C[C@@H]2NC(=O)[C@@H](O)CN)OC[C@]1(C)O |  | 124% |
| COc1ccc2c(c1)CC[C@H]1[C@@H]2CC[C@]2(C)[C@@H](NCCCCCCN3C(=O)C=CC3=O)CC[C@H]12 |  | 140% |
| CC(C)(F)C[C@H](N[C@@H](c1ccc(-c2ccc(S(C)(=O)=O)cc2)cc1)C(F)(F)F)C(=O)NC1(C#N)CC1 |  | 107% |
| CC(C)c1c(C(=O)Nc2ccccc2)c(-c2ccccc2)c(-c2ccc(F)cc2)n1CC[C@H](O)C[C@@H](O)CC(=O)O |  | 86.9% |
| Nc1ncnc2c1ncn2[C@@H]1O[C@H](CO)[C@@H](O)[C@@H]1O | 5.26 µM (active) |  |
| Cc1cnc(CNC(=O)c2c(=O)c3ccc(N4CCCN(C)CC4)nc3n3c2sc2ccccc23)cn1 |  | 112% [at 23.2 µM] |
| Fc1ccc(CNc2ncnc3ccc(F)cc23)cc1 | 5.9 µM (active) |  |
| O=C(O)C1=CC(O)C(O)[C@H](O)C1 (stereo not given in full) |  | 99.3% |
| CC(C)C[C@@H](C(=O)N[C@H](C(=O)OC1CCCC1)c1ccccc1)[C@H](O)C(=O)NO | 5.26 µM (active) |  |
| CN(C)CCOc1ccc(-c2nc(-c3ccc4c(c3)CCC4=NO)c(-c3ccncc3)[nH]2)cc1 | 11.8 µM (active) |  |
| CC(=O)N1CCN(c2ccc(OCc3nn(C)c(C)c3-c3cccc4c(CCCOc5cc(C)c(Cl)c(C)c5)c(C(=O)O)n(Cc5cccnc5)c34)cc2)CC1 | 26.4 µM (active) |  |
| CCCCOCCOc1nc(-c2ccc(C(=O)O)c(F)c2)sc1C |  | 103% |
